LmPK inh – qHTS Assay for Inhibitors of Leishmania Mexicana Pyruvate Kinase (LmPK); AID 1721, 2009; Potency, µM (titrated, usually from 57.5 µM), for the others: at the top dose activity change, negative = inhibition, hits mostly inhibitors; 290,000 compounds, 0.37% hits; purified LmPK, Kinase-Glo ATP luminescence, 1 h; Q27686; further: potency means the concentration at half of the fitted maximal effect; on the % scale 0 is the no-effect control and ±100 the full control effect
Target sequence (Q27686 whole entry, looked up): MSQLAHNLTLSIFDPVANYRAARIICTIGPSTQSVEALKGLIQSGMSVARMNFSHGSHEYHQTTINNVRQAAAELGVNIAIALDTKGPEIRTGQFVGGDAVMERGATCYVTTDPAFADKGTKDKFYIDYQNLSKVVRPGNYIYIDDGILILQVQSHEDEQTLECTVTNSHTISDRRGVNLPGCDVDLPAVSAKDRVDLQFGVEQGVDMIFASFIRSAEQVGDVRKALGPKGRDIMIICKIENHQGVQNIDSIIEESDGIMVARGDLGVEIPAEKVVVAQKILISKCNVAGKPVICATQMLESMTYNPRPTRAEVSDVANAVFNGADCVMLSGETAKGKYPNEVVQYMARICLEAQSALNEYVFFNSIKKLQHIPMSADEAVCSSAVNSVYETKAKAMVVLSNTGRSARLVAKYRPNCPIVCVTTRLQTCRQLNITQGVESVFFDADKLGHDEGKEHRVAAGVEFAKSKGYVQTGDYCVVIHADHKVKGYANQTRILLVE
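In 50 mM imidazole pH 7.2 with 7 mM MgCl2, LmPK (0.1 nM) turned over PEP (0.5 mM) and ADP (0.1 mM) for 1 h at room temperature. Luciferase read-out of ATP.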
Sm TGR block – qHTS Assay for the Inhibitors of Schistosoma Mansoni Peroxiredoxins | purified TGR, DTNB reduction, TNB absorbance 405 nm | Potency, µM (highest dose often 114 µM), for the others: at the top dose activity change, negative = inhibition, hits mostly inhibitors | AID 485364, 2010 | 360,000 compounds, 3% hits; further: potency means the concentration at half of the fitted maximal effect; on the % scale 0 is the no-effect control and ±100 the full control effect; nearly all actives have a fitted effect of over 60% in size
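Kinetic colorimetric format: TGR-catalysed, NADPH-driven DTNB reduction monitored via TNB absorbance. Enzyme dispensed at 20 nM; compound exposure 15 min at room temperature before reaction start.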
CHX counter – Cycloheximide Counterscreen for Small Molecule Inhibitors of Shiga Toxin. cell reporter, cycloheximide protein synthesis inhibition counterscreen. max response, %. 300,000 compounds, 12% hits; in the data active means max response mostly above about 13%, no sharp cut-off; inactive means mostly below about 14%; further: read at 38.3 µM for the half of the compounds with a filed dose; 0% is about no effect
TbPYK inhibitor – qHTS of Trypanosoma Brucei Inhibitors; pyruvate kinase (Trypanosoma brucei), Q57TT1; TbPYK enzyme, Kinase-Glo Plus ATP luminescence, 45 min; Potency, µM (doses to about 76.8 µM), for the others: top-dose activity, negative = inhibition, most hits filed as inhibitors; 410,000 compounds, 0.12% hits; AID 624173, 2012; further: potency means the concentration at half of the fitted maximal effect; on the % scale 0 is the no-effect control and ±100 the full control effect; nearly all actives have a fitted effect of over 50% in size
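Assay buffer: 50 mM TEA pH 7.2, 100 mM KCl, 10 mM MgCl2, 0.05% BSA, 0.01% Tween-20. Pyruvate kinase from T. brucei plus substrate met compound, then ADP (130 uM final). Luminescence was read post 45 min RT.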
FBPA Giardia inh – qHTS Assay for Inhibitors of Fructose-1,6-bisphosphate Aldolase from Giardia Lamblia. A8B2U2. 290,000 compounds, 0.71% hits. Potency, µM (highest dose often 59.6 µM), for inactives: at the highest dose activity, negative = inhibition, actives largely listed as inhibitors. AID 2451, 2010. purified Giardia FBPA; further: potency means the concentration at half of the fitted maximal effect; on the % scale 0 is the no-effect control and ±100 the full control effect; nearly all actives have a fitted effect of over 55% in size
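Giardia FBPA (40 nM reagent) was preincubated 10 min at RT with compound (up to 57.5 uM final), then substrate plus GAPDH/TPI/NAD/arsenate coupling system with diaphorase/resazurin was added; resorufin fluorescence (525/598 nm) was read after 20 min.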
Shiga toxin inh – A qHTS for Small Molecule Inhibitors of Shiga Toxin; inhibition, % at 38.7 µM; Vero cells, Shiga toxin protein synthesis inhibition reporter; 290,000 compounds, 9.2% hits; in the data active means inhibition mostly above about 28%, no sharp cut-off; inactive means mostly below about 43%; further: 0% is about no effect
An asterisk follows results filed as active; ? = inconclusive; / = no result shown; [ ] = dose if it differs, or a comment. Shown is part of a subset that was picked to be rich in hits. Unless noted, the call rests on the fitted dose curve; in most records, active means well fitted curve in the direction sought with a large enough effect; inconclusive means small, poorly fitted or top-dose-only effect, or another doubt; inactive means no such curve, though single readings can be large; an effect the other way counts as inactive or inconclusive.

SMILES	LmPK inh	Sm TGR block	CHX counter	TbPYK inhibitor	FBPA Giardia inh	Shiga toxin inh
Cc1nc2ccc(NC(=O)N3CCCCC3)cc2nc1C	-1.2%	-19.3%	11.6	3.9%	-12.9%	18.9
COc1cccc(/C=C/C(=O)Nc2cccc(C(C)=O)c2)c1OC	6.8%	11.2%	48.5*	-0.3%	-20.5%	74.6*
O=C(NCC(=O)N1CCCC1)c1cccs1	-4.0%	2.1%	16.8*	-3.5%	1.2%	25.8*
CCc1nc(SCC(=O)c2ccc(C)c(C)c2)n[nH]1	1.9%	3.1%	12.4	-19.7%	?	70.5*
Cc1ccnc(NC(=O)COc2ccc3oc4c(c3c2)CCCC4)c1	2.1%	0.0%	42.5*	-10.0%	1.2%	66.4*
Cc1nn(-c2ccccc2)c(Cl)c1/C=N/NC(=O)c1ccn[nH]1	-2.8%	0.8%	21.2*	-0.6%	/	34.4
CCOC(=O)c1cnc2ccc(OC)cc2c1NCc1ccccc1	5.2%	-1.0%	-2.5	7.9%	-21.0%	-10.4
CC(=O)Nc1nc(-c2ccc(-c3ccccc3)cc2)cs1	/	/	/	-11.6%	/	/
Cn1c(N)c(C(=O)COC(=O)c2cc(-c3ccco3)nc3ccccc23)c(=O)n(Cc2ccccc2)c1=O	2.7%	8.91µM*	11.5	/	-7.8%	-8.0
Cc1ccc(CN(C)c2nc(-c3cccnc3)nc3ccccc23)o1	-0.8%	39.8µM*	0.4	-5.3%	0.8%	-7.7
Cc1cccc(-n2c(-c3ccco3)n[nH]c2=S)c1	17.8µM*	0.4%	-3.1	?	-3.8%	1.7
COc1ccc(-c2csc(=Nc3ccccc3)n2CCO)cc1	0.5%	0.0%	16.0*	-4.6%	-1.6%	41.4*
CN(C(=O)COC(=O)C1(C)CC1(Cl)Cl)c1c(N)n(Cc2ccccc2)c(=O)[nH]c1=O (centres undefined)	/	2.6%	/	1.4%	/	/
O=C(CCNC(=O)c1ccccc1Cl)Nc1nc(-c2ccccc2Cl)cs1	1.5%	0.0%	21.9*	0.1%	-2.8%	39.8
O=C(COc1ccc2ccccc2c1)NC1CC(=O)N(c2cccc(F)c2)C1 (centres undefined)	/	2.5%	/	2.4%	/	/
O=C(N/N=C/c1ccccc1)c1ccc(NC(=O)c2ccc(F)cc2)cc1	1.4%	6.0%	48.5*	-7.7%	7.0%	57.7*
COc1cc(OC)c(C(=O)NCC(c2cccs2)N(C)C)cc1OC (centres undefined)	2.1%	-3.4%	-2.5	/	5.0%	-2.4
COc1ncnc2c1ncn2CCCNCc1ccc(C)o1	/	/	/	-1.7%	/	/
CC1(C)CC[C@]2(C(=O)O)C(O)C[C@@]3(C)C(=CCC4[C@@]5(C)CCC(O)C(C)(C)C5CC[C@@]43C)C2C1 (some centres undefined)	/	/	/	/	6.0%	/
CCNC(=O)C1(C)CCN(Cc2ccc(-c3ccccc3)cc2)C1 (centres undefined)	/	/	/	2.9%	/	/
Cc1cc(-n2c(C)nc3ccccc3c2=O)ccc1NC(=O)C(F)(F)F	/	7.0%	/	0.7%	/	/
CCOc1ncccc1C(=O)OCC(=O)c1ccc(C)c(C)c1	-5.0%	5.4%	43.5*	-6.5%	-1.7%	69.8*
FC(F)(F)c1cc(-c2ccco2)nc(NCCc2ccccc2)n1	0.1%	-1.4%	20.3*	-2.2%	1.4%	78.2
Cc1ccc(/C(N)=N/OC(=O)N2CCOCC2)cc1	-1.8%	19.1%	22.2*	-3.5%	6.5%	16.3
COc1ccc(-c2csc(-c3cccnc3)n2)cc1C	-1.7%	27.0%	35.8	2.9%	-16.1%	89.6*
SMILES	LmPK inh	Sm TGR block	CHX counter	TbPYK inhibitor	FBPA Giardia inh	Shiga toxin inh
COC(=O)c1ccc2c(c1)sc(=NC(=O)CCS(=O)(=O)c1ccccc1)n2C	/	31.6µM*	/	-3.4%	/	/
CCN(CC)S(=O)(=O)c1cccc(-c2n[nH]c(=S)n2CC(C)C)c1	?	-2.2%	-3.0	8.91µM*	4.5%	-11.7
CCOc1ccc2nc(N3CCCC(C(=O)NCc4ccc(OC)cc4)C3)sc2c1 (centres undefined)	/	3.8%	/	-1.1%	/	/
Cc1ccc2nc(NC(=O)COC(=O)c3ccccn3)sc2c1	-1.3%	-5.4%	36.2*	3.2%	-26.6%	119.4*
Cc1cc(C)n(-c2ccc(C(=O)NC3CCCCC3)cc2)n1	-1.4%	11.6%	21.0	-5.4%	-6.0%	39.7*
CC(C)c1ccc(NC(=S)Nc2ccc3cn[nH]c3c2)cc1	0.5%	7.4%	22.0*	-21.1%	-28.5%	72.6*
CC(=O)Nc1sc(C)c(C)c1C(=O)OCC(=O)NCc1ccc(F)cc1	/	-8.6%	/	3.3%	/	/
CCOc1ccccc1CNCc1c(C(=O)O)c(C)n(Cc2ccc(Cl)cc2)c1C	/	-0.1%	/	-15.0%	/	/
Cc1cccc(/C=C/c2nc3ccccc3c(=O)[nH]2)c1	?	/	29.4*	-7.8%	10.3%	112.1*
Cc1ccc2nc(-c3cccc(N)c3)[nH]c2c1	15.8µM*	-3.0%	17.0*	-15.2%	-19.6%	32.8*
COc1ccc([C@@H](C)NC(=O)c2ccc3oc(C(C)C)nc3c2)cc1	0.0%	7.7%	50.0*	-7.4%	2.4%	73.9*
CC(C)CCN1C(=O)C2(OCCCO2)c2cc(Cl)ccc21	2.6%	0.9%	2.3	-24.6%	1.6%	-6.8
CCOc1ccc(C(C(=O)NC2CCCC2)N(Cc2ccccc2)C(=O)c2nsc(Cl)c2Cl)cc1 (centres undefined)	-3.4%	-14.1%	14.7*	1.9%	-4.6%	10.5
O=c1cc(-c2ccccc2)oc2cc(O)c(O)cc12	/	/	/	/	-11.7%	/
O=C(Nc1ccc(-n2ccc(C(F)(F)F)n2)cc1)c1cccs1	-0.1%	-12.1%	44.5*	-3.8%	/	116.9*
CCOc1cc(/C=N/NC(=O)N/N=C/c2ccc(O)c(OCC)c2)ccc1O	/	/	/	-4.3%	/	/
COC(=O)C1CN(C(=O)C(C)Oc2ccc(C(C)C)cc2)c2ccccc2O1 (centres undefined)	-4.9%	3.9%	6.3	0.0%	4.4%	18.8
Cc1c(Cc2ccccc2)[n+](=O)c2ccccc2n1[O-]	/	/	/	-0.6%	/	/
CCN1/C(=C\C=C2\C(=O)N(c3ccccc3)C(=S)N2C)Sc2ccccc21	0.4%[11.5 µM]	-3.1%	-2.3	-31.6%	-18.4%	-10.5
O=C(Nc1ccc2c(c1)OCO2)c1c(Cl)nc2sccn12	0.8%	3.4%	25.4*	-2.1%	1.0%	103.3*
O=C(Cc1cccs1)NC1CC(=O)N(c2ccc(F)cc2)C1 (centres undefined)	/	2.3%	/	2.2%	/	/
O=C1c2ccccc2C(=O)N1CCCOc1ccccc1	4.9%	2.8%	39.0*	-6.5%	-4.2%	89.8*
COc1cc(C(=O)N(C(C)C)C2CCCCC2)cc(OC)c1OC	/	/	/	-8.2%	/	/
CCC/C=C(\CCC)C(NS(=O)(=O)c1ccc(-c2ccccc2)cc1)c1ccc(C(=O)OC)cc1 (centres undefined)	/	/	/	/	-0.5%	/
O=C(Nc1ccc(F)cc1)c1ncn(-c2ccccc2)n1	/	5.2%	/	3.6%	/	/
